Compound activity: PubChem BioAssay, several laboratories
Compounds with a hit are over-represented: about 4.5% of the library has one in this group of screens.
TPT1 inh = inhibitors of Candida albicans tRNA 2'-phosphotransferase TPT1; recombinant caTPT1, FP RNA substrate dephosphorylation; actives 0.81% (n = 300,000); inhibition, % at 5 µM;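 active = inhibition above the mean of all tested compounds plus 3 SD, set per screening campaign, cut at about 24% in these data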;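 note: plate controls were DMSO alone for no effect and ferristatin control at 100 nM for full effect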
EBNA-1 inhibitor = blocks EBNA-1 binding to DNA | EBNA-1 DNA binding, fluorescence polarization | inhibition, % at 14.8 µM | actives 0.34% (n = 300,000) | AID 1950; in the data active = inhibition above about 28%
Rpn11 inh = Rpn11 (human) deubiquitinase inhibition; human 26S proteasome, Ub4-pepOG fluorescence polarization; 20S core pre-blocked with epoxomicin; actives 0.59% (n = 360,000); inhibition, % at 20 µM; O00487;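 active = inhibition at 20 µM, scaled to each plate's controls, above about 33%, limit read from the data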
Target sequence (O00487 whole entry, looked up): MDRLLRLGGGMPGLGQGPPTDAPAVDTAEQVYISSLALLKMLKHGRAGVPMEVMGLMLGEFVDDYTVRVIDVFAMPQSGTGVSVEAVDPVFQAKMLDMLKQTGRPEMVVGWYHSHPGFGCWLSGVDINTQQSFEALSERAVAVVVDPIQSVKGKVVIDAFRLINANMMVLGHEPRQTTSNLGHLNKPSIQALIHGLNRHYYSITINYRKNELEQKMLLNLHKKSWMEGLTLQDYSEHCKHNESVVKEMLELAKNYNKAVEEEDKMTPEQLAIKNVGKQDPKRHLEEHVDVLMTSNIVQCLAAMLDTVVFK
dFosB activator = activators of mouse delta FosB homodimer; purified delta FosB, TAMRA-CDK5 oligo fluorescence polarization; percent of positive-control signal above neutral wells; P13346; actives 0.99% (n = 340,000); activation, % at 25 µM;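 active = mean activation above about 17%, with every replicate also reaching it, limit read from the data, passing the limit was not always enough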
ZTA DNA inh = ZTA (EBV) inhibition in EBNA-1 counter-screen; AID 2234; ZTA-DNA binding, fluorescence polarization; actives 0.15% (n = 320,000); inhibition, % at 11 µM; in the data active = inhibition above about 33%
Target sequence (P03206 whole entry, looked up): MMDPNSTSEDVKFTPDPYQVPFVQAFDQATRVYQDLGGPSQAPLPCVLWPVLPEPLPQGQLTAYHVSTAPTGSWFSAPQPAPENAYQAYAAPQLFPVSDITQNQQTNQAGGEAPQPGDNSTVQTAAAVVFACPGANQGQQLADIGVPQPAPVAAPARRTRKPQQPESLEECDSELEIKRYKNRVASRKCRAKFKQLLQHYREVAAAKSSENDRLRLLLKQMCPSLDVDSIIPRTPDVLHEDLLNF
NR3A LBD binder = modulates the human NR3A ligand-binding domain; NR3A LBD differential scanning fluorimetry, Tm shift; 0% = protein alone, 100% = glycine-bound protein; Tm shift relative to glycine control, % at 25 µM; actives 2.5% (n = 340,000); AID 1259313;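 active = melting temperature shift of at least 10% of the positive control shift, at one fixed dose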
EBNA-1 confirm = EBNA-1 (EBV) inhibition, confirmation; shares compounds with EBNA-1 inhibitor; Recombinant EBNA-1 DBD, Cy5-DNA fluorescence polarization; inhibition, % at 14.8 µM; actives 35% (n = 830); AID 2292;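 active = mean inhibition across replicates above a set limit taken from the earlier primary screen, cut at about 28% in these data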;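 note: plate controls were EBNA-1 protein with DMSO for no effect and wells lacking EBNA-1 for full effect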
ZTA counter trip = ZTA (EBV) inhibition, triplicate counter-screen; 830 tested, under 10 active; Zta-ZRE DNA binding, Cy5 fluorescence polarization; shares compounds with EBNA-1 inhibitor; inhibition, % at 11.1 µM;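 active = mean inhibition over triplicates above a set limit taken from the primary EBNA-1 screen, cut at about 37% in these data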;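 note: purified full length Zta protein with Cy5 labeled ZRE DNA probe; 0% = Zta with DMSO and 100% = wells lacking Zta protein; inhibitors lower polarization by freeing the labeled DNA probe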
* = called active by the depositor; ? = inconclusive; · = no result given.

SMILES	TPT1 inh	EBNA-1 inhibitor	Rpn11 inh	dFosB activator	ZTA DNA inh	NR3A LBD binder	EBNA-1 confirm	ZTA counter trip
CC(=O)Nc1ccc(NC(=O)c2ccc(NS(=O)(=O)c3cccc4cccnc34)cc2)cc1	-4	39*	-14	2	5	19*	18	6
COc1ccc(-c2cc(C(=O)Nc3cnn(Cc4ccccc4C)c3)no2)cc1OC	2	36*	-5	?	1	-1	23	10
COc1ccc(N2CCN(C(=O)C(Cc3ccccc3)n3cccc3)CC2)cc1 (stereo not given)	-2	-5	2	-8	-10	-1	·	·
C=CCNC(=S)Nc1c(C(=O)OC)[nH]c2cc(OC)ccc12	0	29*	8	5	15	2	7	1
O=C1c2c(O)cccc2Cc2cccc(O)c21	-8	31*	-57	26*	-18	-4	17	11
Cc1ccc(-c2csc(NC(=O)CSc3ncn(-c4ccccc4)n3)n2)cc1	1	41*	2	4	14	2	0	-2
Cc1ccc(-c2nnc(NCc3nc4ccccc4[nH]3)c3ccccc23)cc1S(=O)(=O)N(C)C	-2	93*	33	?	7	-14	37*	2
CC(=O)N1c2ccc(S(=O)(=O)N3CCCC3C(=O)Nc3ccc(C)cc3)cc2CC1C (stereo not given)	-3	-3	-6	-4	-4	1	·	·
Cc1cc(C(=O)OCC(=O)N2CCc3ccccc32)ccc1[N+](=O)[O-]	·	·	6	-2	-12	0	·	·
CC(C)n1c(=O)c2ccccc2n1Cc1cn(Cc2cccnc2)nn1	·	·	-4	·	·	·	·	·
O=C(NC(=S)NCc1nc2ccccc2[nH]1)c1ccc(F)cc1	-1	33*	0	-12	20	-2	-13	-12
CC(=O)Oc1c(C)c(OC(C)=O)c2c(c1C(C)=O)OC1CC(=O)C(C(C)=O)=C(O)C21C (stereo not given)	5	-15	13	-7	-10	1	·	·
Cc1csc2ncnc(N3CCN(C(=S)Nc4ccc(C(F)(F)F)cc4)CC3)c12	0	47*	-1	-7	-5	15*	-1	-1
CCCNC(=O)C(Cc1ccc(Br)cc1)NC(=O)c1ccc(C#N)cc1 (stereo not given)	·	·	-5	4	1	0	·	·
Cc1nc2sc(C(N)=O)c(N)c2c2c1CCCC2	-4	0	-1	-6	-11	0	·	·
Cc1[nH]nc(N)c1-c1ccc(Cl)cc1	-4	-8	2	0	9	1	·	·
CCOc1ccc(OCC(=O)N(C)c2c(N)n(Cc3ccccc3)c(=O)[nH]c2=O)cc1	-2	-4	-9	-8	-7	1	·	·
Nc1cccc(-n2nnnc2CN2CCOCC2)c1	-3	-1	-6	-1	-17	-1	·	·
COc1ccc(NC(=O)c2ccc(-c3ccc(F)cc3)o2)cc1OC	·	·	-4	·	·	·	·	·
CCOC(=O)[C@@H]1[C@H]2COc3cc(OC)ccc3[C@H]2N2C(=O)N(c3cccc(Cl)c3)C(=O)[C@]12C	2	32*	8	-15	7	8	7	-8
N/C(Cc1ccc([N+](=O)[O-])cc1)=N\OC(=O)c1cccc(Br)c1	0	13	-1	-11	11	-15	·	·
O=C(CSc1nnc(Nc2ccccc2F)s1)c1cc2ccccc2o1	11	3	20	-4	-5	1	·	·
O=C(Nc1ccc(-c2nc3ccccc3o2)cc1)c1ccc(N2C(=O)C3C4C=CC(C4)C3C2=O)cc1 (stereo not given)	4	103*	7	-10	28	18*	112*	17
CCOc1cc(/C=N/NC(=O)C(=O)N/N=C/c2ccc(O)c(OCC)c2)ccc1O	1	28*	0	2	8	8	23	-6
CN1C(C(=O)NCCc2cccs2)CC2Cn3c(nc4cc5ccccc5cc43)C21 (stereo not given)	0	-12	-1	-4	-25	1	·	·
SMILES	TPT1 inh	EBNA-1 inhibitor	Rpn11 inh	dFosB activator	ZTA DNA inh	NR3A LBD binder	EBNA-1 confirm	ZTA counter trip
COc1cc(NC(=O)c2ccc(Br)cc2)c(OC)cc1NC(=O)c1ccccc1	-2	57*	5	3	-18	2	64*	5
COc1cccc(-n2nnc(S(=O)(=O)c3ccc(C)cc3)c2N)c1	0	5	4	-1	6	1	·	·
CCN(C[C@H]1N[C@@](CC)(C(=O)OC)[C@H]2C(=O)N(Cc3ccccc3)C(=O)[C@@H]12)S(=O)(=O)c1ccc(F)cc1	·	·	4	-10	·	0	·	·
Cc1ccc(Nc2cc(C)nc(-c3ccccc3O)n2)cc1	1	15	-3	6	23	7	·	·
COc1cccc(CNC(=O)Cn2cccc2C(=O)c2ccccc2C)c1	0	2	-5	-5	-6	1	·	·
Cc1cc(C)nc(OC(C(=O)O)C(OCCc2ccccc2)(c2ccccc2)c2ccccc2)n1 (stereo not given)	2	28*	-11	-4	2	-1	2	6
O=C(/C=C/c1ccccc1)NC(=O)c1ccccc1O	2	10	0	-6	3	-2	·	·
CCOC(=O)c1ccc(NC(=O)c2c(N)n(C)c(=O)n(C)c2=O)cc1	-5	4	-8	-1	7	1	·	·
COC(=O)c1cccc(S(=O)(=O)N2CCC(NC(=O)Nc3cccc(F)c3)CC2)c1	-5	36*	-2	2	2	-4	61*	-2
CCc1ccccc1N(C)S(=O)(=O)c1ccc2[nH]cc(C(=O)N3CCc4ccccc43)c(=O)c2c1	-1	28*	5	9	4	2	3	-1
NC(N)=NS(=O)(=O)c1ccc(NC(=S)NC(=O)/C=C/c2ccc(F)cc2)cc1	-4	9	-2	-8	-1	1	·	·
C/C(CC(=O)Nc1ccc(Cl)cc1Cl)=N\NC(=O)c1cnccn1	0	-6	2	-17	-7	0	·	·
CCC(=O)Nc1nnc(S(=O)(=O)N(C)c2ccccc2)s1	·	·	-9	-8	·	1	·	·
OCCCN=c1cc(-c2ccccc2)oc2ccc(Cl)cc12	2	7	-3	10	21	-2	·	·
O=C(COC(=O)c1cc(Cl)ccc1Cl)Nc1ccc2[nH]c(=O)[nH]c2c1	2	85*	-2	16	-7	3	28*	3
